Results as given in PubChem BioAssay (NCI).
The panel holds about 83,000 compounds, 20% with a hit somewhere; the sample as a whole holds those more often.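 For each line, cells grew in 96-well plates with the test compound present at a single concentration for 48 hours.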 Activity calls are given as the source filed them. Rule for the calls: active = growth percent below 10; inactive = the rest.

Tested on: SN12C renal
Assay: NCI-60 one-dose screen, 48 h (100 = growth as untreated, 0 = no growth, -100 = all killed)
Settings: 10 µM unless noted

Structure (SMILES)	growth
CC(C)(C)c1cc(-c2nc3ccc(N4CCN(CCO)CC4)cc3[nH]2)cc(C(C)(C)C)c1O	85.8% (inactive)
Clc1ccc(/C=C/c2nc(N3CCOCC3)c3nc(Cl)c(Cl)cc3n2)cc1	94.1% (inactive)
CCOC(=O)/C=C\C(=O)NC(N)=O	103% (inactive)
CCC#CC[C@H]1C/C=C2/C(=O)C=C[C@@H]2C/C=C\CCCC(=O)O1	0.755% (active)
O=C(Cc1c(F)cccc1Cl)Nc1ccc(S(=O)(=O)Nc2ncccn2)cc1	96% (inactive)
C=CCc1cc(Cl)cc2c(OC(C)=O)c(C(C)=O)c(-c3ccccc3)nc12	99.5% (inactive)
Cc1c(C(=O)NCc2ccccc2)[n+](=O)c2cc(F)ccc2n1[O-]	103% (inactive)
C=CCOc1cccc(/C=C/C(=O)c2sc(Nc3cccnc3)nc2C)c1	40.9% (inactive)
COc1ccc(C(=O)c2cc(OC)c(OC)c(OC)c2)cc1/C=C/C(=O)c1ccc2c(c1)OCO2	23.8% (inactive)
CCN(CC)S(=O)(=O)c1ccc2[nH]c(=O)cc(C(=O)Nc3ccc(OC)cc3OC)c2c1	108% (inactive)
O=C(Nc1cc(C(F)(F)F)cc(C(F)(F)F)c1)Nc1ccc(OCc2nnc(-c3ccc(Cl)cc3)o2)c(F)c1	11.1% (inactive)
O=C1CCCCN1CCCCC#Cc1ccccc1C#Cc1ccccn1	106% (inactive)
COc1ccc2c(c1)C=CC(C#N)N2C(=O)c1ccccc1 (stereo not drawn)	38.4% (inactive)
CC1(C)OC2COC3(C(=O)O)OC(C)(C)OC3C2O1 (stereo not drawn)	91.4% (inactive)
COc1cc(C2C=C(C)N=C3SC(C)=NN32)cc(OC)c1OC (stereo not drawn)	109% (inactive)
O=C(/C=C/CN1CCOCC1)Nc1cc2c(Nc3cccc(Cl)c3F)ncnc2cc1OCCOC(F)F	61.8% (inactive)
Cc1oc2nc[nH]c(=O)c2c1C(=O)/C=C/c1ccc(Cl)cc1	25.4% (inactive)
CCn1cc(C2NC(=O)c3cc(F)ccc3N2)c2cccc(Cl)c21 (stereo not drawn)	29.8% (inactive)
CN(C)C/C=C/C(=O)Nc1cc2c(Nc3ccc(F)c(Cl)c3F)ncnc2cc1OCCOC(F)F	2.22% (active)
CC(=O)Nc1ccc2c(c1)/C(=C\C=C/c1ccc([N+](C)(C)C)cc1)c1ccccc1-2	16.6% (inactive)

Structure (SMILES)	growth
c1ccc([P+](CCC[P+](c2ccccc2)(c2ccccc2)c2ccccc2)(c2ccccc2)c2ccccc2)cc1	78% (inactive)
COc1ccc2c(c1)NC(=O)CN2c1nc(C)nc2ccccc12	24.7% (inactive)
CCCCCC/C=C\CCCCCCCCOc1ccc(CCOP(=O)(O)OCC[N+](C)(C)C)cc1	91.4% (inactive)
O=C(Nc1ccc(I)cc1)c1cc([N+](=O)[O-])ccc1O	34.3% (inactive)
NC(=O)c1c(NC(=O)c2ccc3c(c2)OCO3)sc2c1CCC(=O)C2	8.18% (active)
O=C(CNC(=O)c1cccc2ccccc12)Nc1ccccc1Oc1ccccc1	21.8% (inactive)
COC12CC(=O)C(C(C)=O)=C(O)C1(C)c1c(O)c(C)c(O)c(C(C)=O)c1O2 (stereo not drawn)	49.1% (inactive)
O=S(=O)(NCCCNc1nccc(-c2c(-c3ccccc3)nc3sccn23)n1)c1ccc(F)cc1	44.1% (inactive)
CCCCOc1nc2c(C)cccc2cc1C1CNC(=O)c2ccccc2N1 (stereo not drawn)	70.9% (inactive)
C=CCN=C1NC(=O)/C(=C/c2cc(C(C)(C)C)c(O)c(C(C)(C)C)c2)S1	91% (inactive)
Nc1nc(-c2ccccc2)cs1	101% (inactive)
CC[C@H](C)[C@@H]1NC(=O)[C@H]([C@@H](C)O)NC(=O)C(Cc2ccccc2)NC(=O)[C@@H]2CCCN2C(=O)C(C(C)C)NC(=O)C(Cc2ccccc2)NC(=O)CNC(=O)[C@@H]2CCCN2C1=O (stereo partly drawn)	72.5% (inactive)
CCN(CC)CCSc1c2ccc(Cl)cc2nc2ccc(OC)cc12	90.1% (inactive)
Cc1cc2c(C(C)C)c(O)c(O)c(C=NCCCCC(=O)O)c2c(O)c1-c1c(C)cc2c(C(C)C)c(O)c(O)c(C=NCCCCC(=O)O)c2c1O	49.2% (inactive)
COc1ccc(Cn2cc(COc3cc(/C=C/C(=O)c4cc(OC)c(OC)c(OC)c4)ccc3OC)nn2)cc1	51% (inactive)
Cc1ccc(C2=NN(c3ccc(S(=O)(=O)NC(=O)NCc4ccccc4)cc3)C(c3ccc(N(C)C)cc3)C2)c(C)c1 (stereo not drawn)	46.5% (inactive)
c1ccc2c(c1)Oc1ccccc1C2C1c2ccccc2Oc2ccccc21	101% (inactive)
COc1ccc(S(=O)(=O)Nc2cc(/C=C\c3cc(OC)c(OC)c(OC)c3)cc(OC)c2OC)cc1OC	45% (inactive)
COC1=CC(c2ccc[nH]2)=N/C1=C\c1[nH]c(C)c(CCCn2cc(CCCCCCCCC[C@@H]3Cc4cc(O)ccc4C4CC[C@]5(C)[C@@H](O)CC[C@H]5C43)nn2)c1C (stereo partly drawn)	62.4% (inactive)

Tested on: UO-31 renal
Assay: as above
Settings: 10 µM unless noted

Structure (SMILES)	growth
CC(C)(C)c1cc(-c2nc3ccc(N4CCN(CCO)CC4)cc3[nH]2)cc(C(C)(C)C)c1O	72.4% (inactive)
Clc1ccc(/C=C/c2nc(N3CCOCC3)c3nc(Cl)c(Cl)cc3n2)cc1	76.7% (inactive)
CCOC(=O)/C=C\C(=O)NC(N)=O	90.8% (inactive)
CCC#CC[C@H]1C/C=C2/C(=O)C=C[C@@H]2C/C=C\CCCC(=O)O1	-82.7% (active)
O=C(Cc1c(F)cccc1Cl)Nc1ccc(S(=O)(=O)Nc2ncccn2)cc1	42.7% (inactive)
C=CCc1cc(Cl)cc2c(OC(C)=O)c(C(C)=O)c(-c3ccccc3)nc12	78.2% (inactive)
Cc1c(C(=O)NCc2ccccc2)[n+](=O)c2cc(F)ccc2n1[O-]	39.4% (inactive)
C=CCOc1cccc(/C=C/C(=O)c2sc(Nc3cccnc3)nc2C)c1	47.7% (inactive)
COc1ccc(C(=O)c2cc(OC)c(OC)c(OC)c2)cc1/C=C/C(=O)c1ccc2c(c1)OCO2	-9.84% (active)
CCN(CC)S(=O)(=O)c1ccc2[nH]c(=O)cc(C(=O)Nc3ccc(OC)cc3OC)c2c1	108% (inactive)
O=C(Nc1cc(C(F)(F)F)cc(C(F)(F)F)c1)Nc1ccc(OCc2nnc(-c3ccc(Cl)cc3)o2)c(F)c1	-2.51% (active)
O=C1CCCCN1CCCCC#Cc1ccccc1C#Cc1ccccn1	42.2% (inactive)
COc1ccc2c(c1)C=CC(C#N)N2C(=O)c1ccccc1 (stereo not drawn)	53% (inactive)
CC1(C)OC2COC3(C(=O)O)OC(C)(C)OC3C2O1 (stereo not drawn)	92.3% (inactive)
COc1cc(C2C=C(C)N=C3SC(C)=NN32)cc(OC)c1OC (stereo not drawn)	72% (inactive)
O=C(/C=C/CN1CCOCC1)Nc1cc2c(Nc3cccc(Cl)c3F)ncnc2cc1OCCOC(F)F	36.8% (inactive)
Cc1oc2nc[nH]c(=O)c2c1C(=O)/C=C/c1ccc(Cl)cc1	37.9% (inactive)
CCn1cc(C2NC(=O)c3cc(F)ccc3N2)c2cccc(Cl)c21 (stereo not drawn)	42.6% (inactive)
CN(C)C/C=C/C(=O)Nc1cc2c(Nc3ccc(F)c(Cl)c3F)ncnc2cc1OCCOC(F)F	4.31% (active)
CC(=O)Nc1ccc2c(c1)/C(=C\C=C/c1ccc([N+](C)(C)C)cc1)c1ccccc1-2	64.5% (inactive)

Structure (SMILES)	growth
c1ccc([P+](CCC[P+](c2ccccc2)(c2ccccc2)c2ccccc2)(c2ccccc2)c2ccccc2)cc1	82.3% (inactive)
COc1ccc2c(c1)NC(=O)CN2c1nc(C)nc2ccccc12	26.8% (inactive)
CCCCCC/C=C\CCCCCCCCOc1ccc(CCOP(=O)(O)OCC[N+](C)(C)C)cc1	83.2% (inactive)
O=C(Nc1ccc(I)cc1)c1cc([N+](=O)[O-])ccc1O	22.5% (inactive)
NC(=O)c1c(NC(=O)c2ccc3c(c2)OCO3)sc2c1CCC(=O)C2	-93.4% (active)
O=C(CNC(=O)c1cccc2ccccc12)Nc1ccccc1Oc1ccccc1	33.8% (inactive)
COC12CC(=O)C(C(C)=O)=C(O)C1(C)c1c(O)c(C)c(O)c(C(C)=O)c1O2 (stereo not drawn)	48.9% (inactive)
O=S(=O)(NCCCNc1nccc(-c2c(-c3ccccc3)nc3sccn23)n1)c1ccc(F)cc1	24.9% (inactive)
CCCCOc1nc2c(C)cccc2cc1C1CNC(=O)c2ccccc2N1 (stereo not drawn)	67.8% (inactive)
C=CCN=C1NC(=O)/C(=C/c2cc(C(C)(C)C)c(O)c(C(C)(C)C)c2)S1	67% (inactive)
Nc1nc(-c2ccccc2)cs1	75.7% (inactive)
CC[C@H](C)[C@@H]1NC(=O)[C@H]([C@@H](C)O)NC(=O)C(Cc2ccccc2)NC(=O)[C@@H]2CCCN2C(=O)C(C(C)C)NC(=O)C(Cc2ccccc2)NC(=O)CNC(=O)[C@@H]2CCCN2C1=O (stereo partly drawn)	36.8% (inactive)
CCN(CC)CCSc1c2ccc(Cl)cc2nc2ccc(OC)cc12	88.5% (inactive)
Cc1cc2c(C(C)C)c(O)c(O)c(C=NCCCCC(=O)O)c2c(O)c1-c1c(C)cc2c(C(C)C)c(O)c(O)c(C=NCCCCC(=O)O)c2c1O	74.2% (inactive)
COc1ccc(Cn2cc(COc3cc(/C=C/C(=O)c4cc(OC)c(OC)c(OC)c4)ccc3OC)nn2)cc1	37.8% (inactive)
Cc1ccc(C2=NN(c3ccc(S(=O)(=O)NC(=O)NCc4ccccc4)cc3)C(c3ccc(N(C)C)cc3)C2)c(C)c1 (stereo not drawn)	38.3% (inactive)
c1ccc2c(c1)Oc1ccccc1C2C1c2ccccc2Oc2ccccc21	73.5% (inactive)
COc1ccc(S(=O)(=O)Nc2cc(/C=C\c3cc(OC)c(OC)c(OC)c3)cc(OC)c2OC)cc1OC	40.7% (inactive)
COC1=CC(c2ccc[nH]2)=N/C1=C\c1[nH]c(C)c(CCCn2cc(CCCCCCCCC[C@@H]3Cc4cc(O)ccc4C4CC[C@]5(C)[C@@H](O)CC[C@H]5C43)nn2)c1C (stereo partly drawn)	49.8% (inactive)
